# The list is not random: actives were taken first. Their share in the collection is about 0.78%.
# L3MBTL1 block – qHTS Assay for the Inhibitors of L3MBTL1. Lethal(3)malignant brain tumor-like protein 1 (Homo sapiens), Q9Y468. AlphaScreen L3MBTL1–H3K9me1 peptide binding. Potency, µM (titrated, usually from 57.1 µM), without a hit: at the highest dose activity, negative = inhibition, hits mostly inhibitors. 230,000 compounds, 0.66% hits. AID 485360, 2010; further: nearly all actives have a fitted effect of over 60% in size
#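 AlphaScreen assay: L3MBTL1 (50 nM final) was preincubated 30 min at room temperature with biotinylated H3(1-15)K9me1 peptide (75 nM final), then 30 min with library compounds; streptavidin donor and nickel chelate acceptor beads (10 ug/mL final) added, 30 min dark.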
# BLM helicase inh – qHTS Assay for Inhibitors of Bloom's syndrome helicase (BLM); RecQ-like DNA helicase BLM (Homo sapiens), P54132; recombinant BLM DNA unwinding, fluorescence dequenching; Potency, µM (highest dose often 56.1 µM), inactives show at the top dose activity change, negative = inhibition, most hits filed as inhibitors; 350,000 compounds, 0.2% hits; AID 2528, 2010;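 further: plate controls were vehicle for no effect and no enzyme for full effect; nearly all actives have a fitted effect of over 35% in size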
# APE1 inh – qHTS Assay for Inhibitors of the Human Apurinic/apyrimidinic Endonuclease 1 (APE1); DNA repair nuclease/redox regulator APEX1 (Homo sapiens), P27695; Potency, µM (highest dose often 65.8 µM), inactives show top-dose activity change, negative = inhibition, hits mostly inhibitors; 350,000 compounds, 0.35% hits; recombinant APE1, TAMRA/BHQ-2 abasic DNA cleavage fluorescence; AID 2517, 2012;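 further: plate controls were vehicle for no effect and reference inhibitor for full effect; nearly all actives have a fitted effect of over 55% in size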
#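 Activity was derived from the fluorescence gain between first and third kinetic reads (60 s intervals, ex 525/em 598 nm) after 50 nM THF-abasic TAMRA/BHQ-2 duplex was added to 0.75 nM APE1 preincubated 15 min with compound.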
# RECQ1 inh-1 – qHTS Assay for Inhibitors of RecQ-Like Dna Helicase 1 (RECQ1). ATP-dependent DNA helicase Q1 (Homo sapiens), P46063. RECQ1 DNA unwinding, red fluorescence kinetic read. Potency, µM (highest dose often 57.3 µM), inactives show top-dose activity, negative = inhibition, hits mostly inhibitors. 240,000 compounds, 0.54% hits. AID 2549, 2010;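 further: plate controls were vehicle for no effect and no enzyme for full effect; nearly all actives have a fitted effect of over 30% in size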
# Target sequence (P46063 whole entry, looked up): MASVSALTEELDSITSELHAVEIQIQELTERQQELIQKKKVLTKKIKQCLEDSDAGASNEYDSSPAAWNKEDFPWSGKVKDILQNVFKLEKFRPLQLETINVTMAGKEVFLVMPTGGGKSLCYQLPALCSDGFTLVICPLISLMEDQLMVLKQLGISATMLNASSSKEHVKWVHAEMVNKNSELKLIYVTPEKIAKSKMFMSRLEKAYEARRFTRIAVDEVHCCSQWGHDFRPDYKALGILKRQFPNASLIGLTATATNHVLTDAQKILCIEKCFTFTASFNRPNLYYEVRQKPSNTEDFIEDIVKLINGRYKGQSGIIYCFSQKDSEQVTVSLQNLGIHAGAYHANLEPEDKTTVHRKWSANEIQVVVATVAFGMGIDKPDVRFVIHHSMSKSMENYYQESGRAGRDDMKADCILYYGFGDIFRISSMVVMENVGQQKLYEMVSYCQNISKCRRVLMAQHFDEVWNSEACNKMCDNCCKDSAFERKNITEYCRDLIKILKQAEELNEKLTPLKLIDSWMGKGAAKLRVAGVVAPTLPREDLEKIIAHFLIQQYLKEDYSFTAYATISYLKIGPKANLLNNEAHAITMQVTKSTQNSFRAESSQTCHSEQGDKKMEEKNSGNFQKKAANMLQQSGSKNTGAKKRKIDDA
#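 RECQ1T1 50 nM; forked duplex (20 bp + 30-nt ss tails) 200 nM, ATP 2 mM final; pH 8.0, 2 mM MgCl2, 2.5 ug/ml poly(dI-dC); 15 min compound preincubation; discontinuous kinetic read over 2 h at RT.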
# RECQ1 conf – Confirmation qHTS Assay for Inhibitors of RecQ-Like Dna Helicase 1 (RECQ1); shares compounds with RECQ1 inh-1; RECQ1 helicase DNA unwinding, fluorescence; Potency, µM (titrated, usually from 229 µM), for inactives: at the highest dose activity change, negative = inhibition, usual class: inhibitors; 610 compounds, 28% hits; AID 2708, 2010; further: nearly all actives have a fitted effect of over 45% in size
# ADP FP counter – Counterscreen for RECQ1 Inhibitors: ADP Fluorescence Polarization Displacement Assay | shares compounds with RECQ1 inh-1 | ADP fluorescence polarization displacement counterscreen | Potency, µM (series often up to 228 µM), for the others: at the top dose activity change, negative = inhibition, most hits filed as inhibitors | 530 compounds, 27% hits; further: nearly all actives have a fitted effect of over 45% in size
# RECQ1 inh-2 – Confirmation qHTS Assay for Inhibitors of RecQ-Like Dna Helicase 1 (RECQ1) - Round 2 Cherry Picks; shares compounds with RECQ1 inh-1; recombinant RECQ1 DNA unwinding, red fluorescence; Potency, µM (series often up to 119 µM), inactives show at the top dose activity, negative = inhibition, actives largely listed as inhibitors; 1,100 compounds, 15% hits; AID 504841, 2011; further: nearly all actives have a fitted effect of over 50% in size
# An asterisk follows results filed as active; i = inactive; u = inconclusive; x = no result given; ! = a repeat was not active; [ ] = another dose, or the depositor's remark. The call rests on the fitted dose curve; in most records, active means well fitted curve in the direction sought with a large enough effect; inconclusive means small, poorly fitted or top-dose-only effect, or another doubt; inactive means no such curve, though single readings can be large; an effect the other way counts as inactive or inconclusive. Unless noted, on the % scale 0 is the no-effect control and ±100 the full control effect; potency means the concentration at half of the fitted maximal effect.
SMILES,L3MBTL1 block,BLM helicase inh,APE1 inh,RECQ1 inh-1,RECQ1 inh-2,others
COC(=O)c1ccc(C2Nc3c(C)cc(C)cc3C3C=CCC32)cc1 (configuration not stated),x,-3%,x,x,x,
Cc1cnc(CNc2ncnc3ccc(-c4ccc(N(C)C)cc4)cc23)cn1,x,-22%,-9%,25µM*,u,
O=C1c2ccccc2-c2onc3ccc(N4CCCC4)c1c23,u,39%,20µM*,14µM*,56µM*,
CCC(C)C(N)C(=O)NC(CC(N)=O)C(=O)NC(CC(C)C)C(=O)NC(CCCCN)C(=O)NC(C)C(=O)NC(CC(C)C)C(=O)NC(C)C(=O)NC(C)C(=O)NC(CC(C)C)C(=O)NC(C)C(=O)NC(CCCCN)C(=O)NC(CCCCN)C(=O)NC(C(=O)NC(CC(C)C)C(N)=O)C(C)CC (configuration not stated),x,0%,-9%,-10%,x,
CCOc1ccc2oc(-c3ccccc3)c(C(=O)O)c2c1,17%[11.4 µM],-1%,8%,u,-7%,
O=C(N/N=C/c1ccccc1C(=O)O)c1ccc(COc2cccc3cccnc23)cc1,-2%,-6%,-2%,-10%,x,RECQ1 conf=-11%;ADP FP counter=-8%
N=C(N)c1ccccc1,x,-1%,4%,14µM*!,x,RECQ1 conf=8%[114 µM];ADP FP counter=20%[91.9 µM]
CCOc1ccccc1Nc1nnc(SCC(=O)NC(Cc2c[nH]c3ccccc23)C(=O)O)s1 (configuration not stated),-9%,-11%,-1%,0%,x,RECQ1 conf=-3%;ADP FP counter=u
COc1cccc(-c2nnc(SC(C(=O)c3c[nH]c4ccccc34)c3ccccc3)n2C)c1 (configuration not stated),0%,-4%,-6%,-7%,x,RECQ1 conf=2%;ADP FP counter=15%
C/C(CCN1CCc2nc(-c3ccccc3)c(-c3ccccc3)cc2C1)=N\OC[C@@H](O)[C@@H]1O[C@@H]2OC(C)(C)O[C@@H]2[C@H]1O,x,0%[12.4 µM],2%[12.4 µM],9%[11.5 µM],x,
O=C(N/N=C/c1ccccc1O)c1ccncc1,u,1%,2%,x,x,
Cc1ccc(S(=O)(=O)NC2=NCN(CCOC(=O)c3ccccc3)CN2)cc1,x,3%,3%,32µM*,1%,
Cc1ccc(-c2cn3cccnc3n2)cc1NC(=O)c1ccc(Br)o1,2%,-3%,10%,-13%,x,
CC(C)[C@H](NS(=O)(=O)c1ccc2c(c1)OCCO2)C(=O)OCC(=O)Nc1cc(Cl)ccc1Cl,-2%,-6%,10%,50µM*,-16%,
CC(=O)Nc1ccc(Nc2nc(Nc3ccc(Cl)cc3)nc(N3CCOCC3)n2)cc1,x,x,x,x,x,RECQ1 conf=-6%[69.1 µM]
COc1ccc(CCNC(=O)CSc2ccc(-c3ccco3)nn2)cc1,x,-18%,u,35µM*,u,
CCNc1ccc(C(=O)OCC(=O)NCCN2C(=O)CSC2=O)cc1[N+](=O)[O-],-27%,0%,3%,u,5%,
O=C(Cc1ccccc1)NC1CC(=O)N(c2ccccc2)C1 (configuration not stated),x,0%,x,x,x,
COc1ccc(OC)c(-c2csc(NC(=O)Cc3ccc(F)cc3)n2)c1,x,-15%,60%,x,x,
COc1ccc(S(=O)(=O)N2CC(C(=O)O)Oc3ccc(CC(=O)O)cc32)cc1 (configuration not stated),-1%,0%,-10%,-6%,x,RECQ1 conf=9%;ADP FP counter=5%
C=CCn1c(COc2ccc(F)cc2)nnc1SCC(=O)NC(=O)NCc1ccco1,u,-29%,u,u,u,
Cc1ccc(C(c2ccc(C)o2)c2cccc([N+](=O)[O-])c2O)o1,-24%,-10%,7%,u,u,
CCN(CC)CCNC(=O)Cn1ncc2c([nH]c3ccccc32)c1=O,x,1%,x,x,x,
COc1ccccc1OCCNC(=O)c1ccco1,x,-1%,-6%,x,x,
COc1ccc(Cl)cc1N1C(=O)CC(N2CCc3ccccc32)C1=O (configuration not stated),x,-2%,-3%,-16%,x,
SMILES,L3MBTL1 block,BLM helicase inh,APE1 inh,RECQ1 inh-1,RECQ1 inh-2,others
O=C(Nc1ccnn1C1CCN(Cc2ccc3nonc3c2)CC1)c1cccc(F)c1,x,-1%,33%,x,x,
O=C1C(=O)C(c2cc(O)c(O)c(O)c2)Oc2cc(O)cc(O)c21 (configuration not stated),x,x,x,x,x,RECQ1 conf=1µM*
COc1ccc(C(=C2C(=O)Nc3ccccc32)c2ccc(OC)cc2)cc1,x,-11%,u,-7%,x,
COc1cc(C2CC(=O)N3CN(c4ccccc4C)CSC3=C2C#N)cc(OC)c1OC (configuration not stated),-11%,-11%,16%,-4%,x,
C=CCn1c(SCC(=O)N2c3ccccc3Sc3ccccc32)nnc1-c1ccco1,-22%,-7%,-1%,-2%,x,RECQ1 conf=-10%;ADP FP counter=11%
CCOCCCn1c(=N)c(S(=O)(=O)c2ccc(C)cc2)cc2c(=O)n3ccccc3nc21,x,-4%,x,x,x,
O=C(NCC1CCCO1)c1onc(CSc2cccc3ccccc23)c1C(=O)O (configuration not stated),2%,-1%,-1%,-10%,x,RECQ1 conf=5%;ADP FP counter=2%
O=C(O)CCC/C=C\C[C@@H]1[C@@H](CC[C@@H](O)CCc2ccccc2)[C@H](O)C[C@@H]1O,x,0%,16%,8%,x,
Cc1nn(-c2ccccc2)c(Cl)c1C(=O)NCc1cccs1,-14%,-21%,0%,u,-22%,
O=C(O)C(C(=O)/C=C/c1ccco1)=C1SCCS1,u,-14%,25µM*,u,u,
CCCCC1=CC2=C(c3ccco3)C(=O)C(C)(OC(=O)c3ccc(OC)cc3)C(=O)C2=CN1Cc1ccccc1 (configuration not stated),x,-3%[12.4 µM],7%[12.4 µM],u,-9%,
CC(C)c1ccc(Cn2cnc3c(cnn3C(C)(C)C)c2=O)cc1,x,x,-12%,x,x,
COc1ccc(NC2C[C@H]3CCCC(=O)N4CC[C@@H](C2)[C@@H]34)cc1 (some centres not stated),x,-3%[75.6 µM],-3%,0%[81.1 µM],x,
CCOC(=O)Cc1ccc(NC(=O)Nc2cc3c(cc2N2CCCCC2)n(C)c(=O)n3C)cc1,x,-11%,x,x,x,
Cc1cccc(Cn2cnc3c(cnn3C(C)(C)C)c2=O)c1F,x,x,-5%,x,x,
CC(C)CCNC(=O)CN1C(=O)COc2ccc(S(=O)(=O)N3CCOCC3)cc21,x,0%,x,x,x,
Cc1nn(Cc2c(Cl)cccc2Cl)c(C)c1C(=O)NCc1ccc(C)n1C,x,-5%,-4%,u,-9%,
S=C(S)O[C@@H]1C[C@@H]2C[C@H]1[C@@H]1CCC[C@H]21,x,1%,u,-20%,x,

# From PubChem BioAssay
